# Experimental data reported in PubChem BioAssay AID1159580 (chemical genetic matrix, 2015).
# “And” between values parts separate entries of the source, which are not always exact repeats. Identical values can stand only once. Among all 5,500 compounds or so, about 2,000 (36%) were called active. Not shown: some 18% with an inconclusive outcome. Rule as the data show it: active = normalized growth mostly below about 0.91 (no sharp cut-off); inconclusive = no clear call, values can overlap the other calls; inactive = mostly above about 0.92. Some of the results follow.
# Experiment: chemical genetic growth profiling, strain panel (AID 1159580);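 also: tested at 20 µM; growth read once vehicle control cultures reached saturation at 30 °C; 1 = growth at the plate median or of vehicle wells; lower values mean less growth of the strain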
# Conditions: S. cerevisiae deletion strains, growth OD
compound,measurement,setting,value
CC[C@@]1(O)C[C@H](O[C@H]2C[C@H](N(C)C)[C@H](O)[C@H](C)O2)c2c(cc3c(c2O)C(=O)c2c(O)cccc2C3=O)[C@H]1C(=O)OC,normalized growth,"locus YAL021C, strain ccr4, stronger effect = lower value",0.653 (active)
same,normalized growth,"locus YAL026C, strain drs2, stronger effect = lower value",0.883 (active)
same,normalized growth,"locus YAL030W, strain snc1, stronger effect = lower value",0.907 (active)
same,normalized growth,"locus YBL061C, strain skt5, stronger effect = lower value",0.891 (active)
same,normalized growth,"locus YBR009C, strain hhf1, stronger effect = lower value",0.783 (active)
same,normalized growth,"locus YBR021W, strain FUR4, stronger effect = lower value",1.06 (inactive)
same,normalized growth,"locus YBR023C, strain chs3, stronger effect = lower value",0.899 (active)
same,normalized growth,"locus YBR171W, strain sec66, stronger effect = lower value",0.994 (inactive)
same,normalized growth,"locus YBR229C, strain ROT2, stronger effect = lower value",0.942 (inactive)
same,normalized growth,"locus YBR231C, strain swc5, stronger effect = lower value",0.823 (active)
same,normalized growth,"locus YBR279W, strain paf1, stronger effect = lower value",0.94 (inactive)
same,normalized growth,"locus YCL011C, strain gbp2, stronger effect = lower value",0.867 (active)
same,normalized growth,"locus YCL016C, strain dcc1, stronger effect = lower value",0.704 (active)
same,normalized growth,"locus YCL029C, strain bik1, stronger effect = lower value",0.854 (active)
same,normalized growth,"locus YCL069W, strain vba3, stronger effect = lower value",0.972 (inactive)
same,normalized growth,"locus YCR088W, strain abp1, stronger effect = lower value",0.946 (inactive)
same,normalized growth,"locus YDL005C, strain med2, stronger effect = lower value",0.967 (inactive)
same,normalized growth,"locus YDL035C, strain GPR1, stronger effect = lower value",0.797 (active)
same,normalized growth,"locus YDL040C, strain nat1, stronger effect = lower value",0.955 (inactive)
same,normalized growth,"locus YDL074C, strain BRE1, stronger effect = lower value",0.765 (active)
same,normalized growth,"locus YDL101C, strain DUN1, stronger effect = lower value",0.786 (active)
same,normalized growth,"locus YDL185W, strain tfp1, stronger effect = lower value",0.853 (active)
same,normalized growth,"locus YDL192W, strain arf1, stronger effect = lower value",0.666 (active)
same,normalized growth,"locus YDR001C, strain nth1, stronger effect = lower value",0.944 (inactive)
same,normalized growth,"locus YDR069C, strain doa4, stronger effect = lower value",0.908 (inactive)
same,normalized growth,"locus YDR101C, strain arx1, stronger effect = lower value",0.8 (active)
same,normalized growth,"locus YDR137W, strain rgp1, stronger effect = lower value",0.631 (active)
same,normalized growth,"locus YDR150W, strain NUM1, stronger effect = lower value",0.945 (inactive)
same,normalized growth,"locus YDR159W, strain sac3, stronger effect = lower value",0.73 (active)
same,normalized growth,"locus YDR162C, strain NBP2, stronger effect = lower value",0.595 (active)
same,normalized growth,"locus YDR195W, strain ref2",1.73 [resistant] (active)
same,normalized growth,"locus YDR297W, strain sur2, stronger effect = lower value",0.928 (inactive)
same,normalized growth,"locus YDR318W, strain mcm21, stronger effect = lower value",0.866 (active)
same,normalized growth,"locus YDR334W, strain swr1, stronger effect = lower value",0.959 (inactive)
same,normalized growth,"locus YDR335W, strain msn5, stronger effect = lower value",0.908 (active)
same,normalized growth,"locus YDR388W, stronger effect = lower value",0.847 (active)
same,normalized growth,"locus YDR392W, strain spt3, stronger effect = lower value",0.676 (active)
same,normalized growth,"locus YDR502C, strain sam2, stronger effect = lower value",0.812 (active)
same,normalized growth,"locus YEL003W, strain gim4, stronger effect = lower value",0.924 (inactive)
same,normalized growth,"locus YEL037C, strain rad23, stronger effect = lower value",0.944 (inactive)
same,normalized growth,"locus YEL061C, strain CIN8 (second series), stronger effect = lower value",0.949 (inactive)
same,normalized growth,"locus YEL061C, strain CIN8, stronger effect = lower value",0.879 (active)
same,normalized growth,"locus YER015W, strain faa2, stronger effect = lower value",0.869 (active)
same,normalized growth,"locus YER016W, strain bim1, stronger effect = lower value",0.925 (inactive)
same,normalized growth,"locus YER110C, stronger effect = lower value",0.921 (inactive)
same,normalized growth,"locus YER111C, strain swi4, stronger effect = lower value",0.989 (inactive)
same,normalized growth,"locus YER155C, strain BEM2 (second series), stronger effect = lower value",0.931 (inactive)
same,normalized growth,"locus YER155C, strain BEM2, stronger effect = lower value",0.944 (inactive)
same,normalized growth,"locus YER167W, strain BCK2, stronger effect = lower value",0.884 (active)
same,normalized growth,"locus YFR010W, strain ubp6, stronger effect = lower value",0.887 (active)
same,normalized growth,"locus YGL078C, strain dbp3, stronger effect = lower value",0.928 (inactive)
same,normalized growth,"locus YGL086W, strain mad1, stronger effect = lower value",0.816 (active)
same,normalized growth,"locus YGL167C, strain pmr1, stronger effect = lower value",0.963 (inactive)
same,normalized growth,"locus YGL173C, strain kem1, stronger effect = lower value",0.913 (inactive)
same,normalized growth,"locus YGL227W, strain vid30, stronger effect = lower value",0.959 (inactive)
same,normalized growth,"locus YGL240W, strain doc1, stronger effect = lower value",0.788 (active)
same,normalized growth,"locus YGL248W, strain PDE1, stronger effect = lower value",0.88 (active)
same,normalized growth,"locus YGL253W, strain hxk2, stronger effect = lower value",0.792 (active)
same,normalized growth,"locus YGR078C, strain PAC10, stronger effect = lower value",0.905 (inactive)
same,normalized growth,"locus YGR135W, strain pre9, stronger effect = lower value",0.875 (active)
same,normalized growth,"locus YGR252W, strain gcn5, stronger effect = lower value",1.06 (inactive)
same,normalized growth,"locus YHR013C, strain ard1, stronger effect = lower value",1.01 (inactive)
same,normalized growth,"locus YHR027C, strain rpn1, stronger effect = lower value",0.785 (active)
same,normalized growth,"locus YHR030C, strain SLT2, stronger effect = lower value",0.899 (active) and 0.963 (inactive)
same,normalized growth,"locus YHR079C, strain IRE1 (second series), stronger effect = lower value",0.89 (active)
same,normalized growth,"locus YHR079C, strain IRE1, stronger effect = lower value",0.981 (inactive)
same,normalized growth,"locus YHR094C, strain hxt1, stronger effect = lower value",0.92 (active)
same,normalized growth,"locus YHR129C, strain ARP1, stronger effect = lower value",0.886 (active)
same,normalized growth,"locus YHR142W, strain chs7, stronger effect = lower value",0.882 (inactive)
same,normalized growth,"locus YHR200W, strain rpn10, stronger effect = lower value",0.788 (active)
same,normalized growth,"locus YIL066C, strain RNR3, stronger effect = lower value",0.79 (active)
same,normalized growth,"locus YIL073C, strain SPO22, stronger effect = lower value",0.538 (active)
same,normalized growth,"locus YIL125W, strain kgd1, stronger effect = lower value",0.918 (active)
same,normalized growth,"locus YIR030C, strain dcg1, stronger effect = lower value",0.871 (active)
same,normalized growth,"locus YJL092W, strain hpr5, stronger effect = lower value",0.804 (active)
same,normalized growth,"locus YJL095W, strain BCK1 (second series), stronger effect = lower value",0.886 (active)
same,normalized growth,"locus YJL095W, strain BCK1, stronger effect = lower value",0.776 (active) and 0.954 (inactive)
same,normalized growth,"locus YJL115W, strain asf1, stronger effect = lower value",0.507 (active)
same,normalized growth,"locus YJL129C, strain trk1, stronger effect = lower value",1.08 (inactive)
same,normalized growth,"locus YJL134W, strain LCB3, stronger effect = lower value",0.924 (active)
same,normalized growth,"locus YJL154C, strain vps35, stronger effect = lower value",0.95 (inactive)
same,normalized growth,"locus YJL164C, strain tpk1, stronger effect = lower value",0.867 (active)
same,normalized growth,"locus YJL166W, strain qcr8, stronger effect = lower value",0.85 (active)
same,normalized growth,"locus YJL168C, strain set2, stronger effect = lower value",0.863 (active)
same,normalized growth,"locus YJL187C, strain SWE1 (second series), stronger effect = lower value",0.871 (inactive)
same,normalized growth,"locus YJR043C, strain POL32, stronger effect = lower value",0.722 (active)
same,normalized growth,"locus YJR066W, strain TOR1, stronger effect = lower value",0.879 (inactive)
same,normalized growth,"locus YKL009W, strain mrt4, stronger effect = lower value",0.897 (inactive)
